# Experimental data published in PubChem BioAssay AID720513 (Broad Institute, 2013).
# Screen size: about 2,100 compounds; about 480 (23%) were called active. Not shown: some 5% with an inconclusive outcome.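 Rule for the calls: active = fitted curve reaches 40% activation at or below the top valid concentration, in every replicate test; inconclusive = replicate tests disagree on the call; inactive = the rest, including activity in the opposite direction.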 Only a sample is shown. Results with a measured potency or affinity are listed apart.
# Test: PGC1a acetylation increase, cellular AlphaLISA – cell-based, cherry-picked samples, set 6, dose response (AID 720513);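 note: cells made to overexpress flag tagged PGC1a plus GCN5 acetyltransferase by viral infection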
# Details: U2OS PGC1a acetylation AlphaLISA, overnight, 0 = neutral, -100 = inhibitor control; series mostly up to 19.5 µM; activation (acetylation increase): at the top concentration
row,SMILES,activation (acetylation increase)
1,CSc1n[nH]c(NC(=O)c2c(-c3c(Cl)cccc3Cl)noc2C)n1,-24% (inactive)
2,COc1ccc(OCC(=O)NNC(=O)c2c(-c3ccccc3Cl)noc2C)cc1,-14.9% (inactive)
3,O=C(O)COc1ccc(/C=C2/SC(=S)N(Cc3ccccc3)C2=O)cc1,14.2% (inactive)
4,CNC[C@@H](Cc1ccccc1)NC[C@@H](CC1CCCCC1)NCCCc1ccccc1,-100% (inactive)
5,CCOC(=O)C1CCN(Cc2ccc(O)c3ncccc23)CC1,0.639% (inactive)
6,Cc1cccc(NS(=O)(=O)c2cccc(C(=O)NCC(c3ccco3)N3CCCCC3)c2)c1 (stereo not drawn),-13% (inactive)
7,COc1ccc(C(=O)C(CN2CCCC2)c2ccccc2)cc1 (stereo not drawn),-87% (inactive)
8,CC(C)c1ccc(S(=O)(=O)N(C)C2(C)CCS(=O)(=O)C2)cc1 (stereo not drawn),35.8% [at 10 µM] (inactive)
9,CN(C)S(=O)(=O)N1CCC(Cc2ccccc2)CC1,-4.72% (inactive)
10,CCCOc1cccc(C(=O)Nc2cc(NC(=O)c3ccco3)ccc2OC)c1,29.9% (inactive)
11,CCCCNC(=O)c1ccc(CS(=O)(=O)c2ccccc2OC)o1,7.67% (inactive)
12,O=C(Nc1ccc(F)cc1)N1CC(=O)N2[C@@H](CO)[C@@H](c3ccc(-c4ccccc4)cc3)[C@@H]2C1,26.6% (inactive)
13,CC(C)c1ccc(CNc2ccc([N+](=O)[O-])cn2)cc1,34.8% (inactive)
14,COc1ccc(-c2ccc(OC)cc2C(=O)O)cc1,14.8% [at 10 µM] (inactive)
15,Cc1nc(NCCc2ccccc2)c2nnn(Cc3ccccc3Cl)c2n1,-5.82% (inactive)
16,O=C(NC1CCCCCCC1O)c1ccccc1 (stereo not drawn),-13.7% (inactive)
17,CSc1ncccc1C(=O)N1CCN(C(=O)c2ccccc2)CC1,4.96% (inactive)
18,CO[C@@H]1CN(C)C(=O)c2cc(NC(C)=O)ccc2OC[C@@H](C)N(Cc2ccccc2C(=O)O)C[C@@H]1C,-27.9% (inactive)
19,Cc1cc(SCC(=O)NC(=O)NCc2ccco2)nc2ccccc12,23.1% (inactive)
20,C=CCn1c(SCC(=O)NCc2ccccc2)nnc1-c1ccccc1O,20.6% (inactive)
21,COc1ccccc1/C=C/c1nc2ccc(OC(C)=O)cc2c(=O)o1,11.5% (inactive)
22,COc1ccc(OC)c(Nc2ccc(C(=O)O)cc2[N+](=O)[O-])c1,5.16% [at 10 µM] (inactive)
23,C[C@@H]1CN([C@@H](C)CO)C(=O)c2cc(NC(=O)c3ccncc3)ccc2O[C@@H](C)CCCCO[C@@H]1CN(C)Cc1ccncc1,7.05% (inactive)
24,CC(=O)Cc1nsc(NC(=O)c2cccc(F)c2)n1,-7.15% (inactive)

row,SMILES,activation (acetylation increase)
1,CCCN1CCN(S(=O)(=O)c2ccc3c(c2)CC(C)N3C(=O)C2CC2)CC1 (stereo not drawn),15.8% (inactive)
2,c1ccc2c(-c3nn4nnnc4c4ccccc34)cccc2c1,38.8% (inactive)
3,COCCCNC(=O)c1ccc(CSCc2ccc(C)cc2)o1,-6.72% (inactive)
4,C[C@@H]1CN([C@H](C)CO)C(=O)c2cc(NC(=O)Cc3cn(C)c4ccccc34)ccc2O[C@@H]1CN(C)C(=O)Nc1ccccc1,5.4% (inactive)
5,COc1cccc(NC(=O)N(C)C[C@@H]2OCc3ccccc3-c3c(n(C)c4ccccc34)C(=O)N([C@@H](C)CO)C[C@H]2C)c1,-5.27% [at 21 µM] (inactive)
6,COc1ccc(-c2cnc3c(c2)C(=O)N([C@H](C)CO)C[C@@H](C)[C@@H](CN(C)C(=O)Nc2c(C)noc2C)O3)cc1,-25.8% [at 10 µM] (inactive)
7,O=C(C[C@@H]1CC[C@@H]2[C@H](COC[C@@H](O)CN2S(=O)(=O)c2ccc(Cl)cc2)O1)N[C@@H]1CCN(Cc2ccccc2)C1,3.06% (inactive)
8,CC(Nc1ccccc1)c1cc(Cl)ccc1O (stereo not drawn),-12.3% (inactive)
9,O=C(c1ccc(N2CCCC2=O)cc1)N1CCCCCC1,30.5% (inactive)
10,CO[C@H]1CN(C)C(=O)c2ccc(NC(=O)C3CCOCC3)cc2OC[C@@H](C)N(C)C[C@@H]1C,1.83% (inactive)
11,Cc1cc(F)cc(-c2cc(C(=O)NCc3ccccc3)[nH]n2)c1,17% (inactive)
12,COc1cc(NC(=O)CCN2CCN(C)CC2)cc(OC)c1,-15% (inactive)
13,CC(/C=C1\SC(=O)N(CCCC(=O)O)C1=O)=C\c1ccccc1,1.4% (inactive)
14,CCOc1c(Br)cc(/C=C2/SC(=O)N(CC(=O)N3CCCC3)C2=O)cc1OC,-12.5% (inactive)
15,O=C(CCN1C(=O)/C(=C/c2ccccc2)SC1=S)NCCCN1CCOCC1,1.04% (inactive)
16,O=C1/C(=C\c2ccco2)SC(=S)N1Cc1ccccc1,4.17% (inactive)
17,O=S(=O)(NCCSc1ccc(Cl)cc1)c1ccc(F)cc1,-13.2% (inactive)
18,Cc1ccc(-c2ccc3c(c2)O[C@@H](CN(C)C(=O)C2CCCCC2)[C@H](C)CN([C@H](C)CO)S3(=O)=O)cc1,-79.6% (inactive)
19,COc1ccc(NC(=O)N[C@H]2CC[C@H](CCn3cc(-c4ccccc4F)nn3)O[C@@H]2CO)cc1,11.2% (inactive)
20,O=C(O)c1cccn1Cc1ccccc1F,15.5% (inactive)
21,Cc1c(CNCCc2ccc(Cl)cc2)c(C(=O)O)c(C)n1-c1ccccc1,-14.6% (inactive)
22,C[C@@H]1CCCCO[C@H](CN(C)Cc2ccc(C(F)(F)F)cc2)[C@H](C)CN([C@H](C)CO)C(=O)c2cc(NC(=O)Cc3ccccc3)ccc2O1,-25.4% (inactive)
23,CC(C)NC(=O)c1c(O)c2ccccc2[nH]c1=O,11% (inactive)
24,COc1ccc(S(=O)(=O)N(C)C[C@@H]2Oc3ccc(NS(=O)(=O)c4cn(C)cn4)cc3C(=O)N([C@H](C)CO)C[C@@H]2C)cc1,-1.19% (inactive)

row,SMILES,activation (acetylation increase)
1,CCOc1ccc(S(=O)(=O)/N=C(/Nc2ccc(C(C)=O)cc2)c2ccccc2)cc1,35.1% (inactive)
2,Cc1cc(NS(=O)(=O)c2ccc(NC(=O)CCCOc3ccccc3)cc2)no1,17.9% (inactive)
3,NC(=NC(=O)c1ccccc1)N1CCOCC1,29% (inactive)
4,Cc1ccccc1Nc1ncnc2c1cnn2-c1ccccc1,-4.46% (inactive)
5,O=C(c1ccc(F)cc1)N(C(=O)c1ccc(F)cc1)c1ncccn1,-7.59% (inactive)
6,O=S(=O)(c1ccc(Br)cc1)n1ccc2ccccc21,17.3% (inactive)
7,COC(=O)Nc1ccc(S(=O)(=O)N(CCO)CC(F)(F)C(F)F)cc1,-6.68% (inactive)
8,Cc1cc(C(=O)OCC(=O)N(C)c2ccccc2)ccc1[N+](=O)[O-],10.2% (inactive)
9,COC(=O)c1ccc(Cl)c(NC(C)=O)c1,14.3% (inactive)
10,CCOc1cc(CNC2CCCC2)cc(Cl)c1OCc1ccc(F)cc1,-105% (inactive)
11,O=C(C[C@H]1CC[C@@H](NS(=O)(=O)c2ccc(F)cc2)[C@H](CO)O1)N1CCN(c2ccccc2)CC1,24.9% [at 21 µM] (inactive)
12,O=C(C[C@@H]1CC[C@@H](NS(=O)(=O)c2ccc(F)cc2)[C@H](CO)O1)N1CCN(c2ccccc2)CC1,26.8% (inactive)
13,C=CC[C@@H](CC(=O)N[C@@H](CO)Cc1ccccc1)C(=O)N[C@@H](COC(=O)[C@@H](CC=C)CC(=O)OC(C)(C)C)Cc1c[nH]c2ccccc12,22.7% (inactive)
14,COc1ccc(NC(=O)Nc2ccc3c(c2)CC(=O)N([C@H](C)CO)C[C@H](C)[C@@H](CN(C)CC2CCCCC2)O3)cc1,19.9% (inactive)
15,CNC(=O)COC(=O)c1cc(-c2ccco2)nc2ccccc12,21.4% [at 10 µM] (inactive)
16,Cc1nc(SCC(=O)OCc2ccccc2)c(C#N)c(-c2ccccc2)c1C(=O)Nc1ccccc1,10.7% (inactive)
17,COCC(=O)N1CC(=O)N2[C@@H](CO)[C@H](c3ccc(-c4ccncc4)cc3)[C@@H]2C1,-19.7% (inactive)
18,O=C(Nc1cccc(OC(F)(F)F)c1)c1ccc(-c2cccnc2)c2ccoc12,14.6% (inactive)
19,O=C(NCc1cccc(Cl)c1)c1ccc(-n2ccnc2)c2ccoc12,-31.3% (inactive)
20,CC(Oc1ccc2c3c(c(=O)oc2c1)CCC3)C(=O)N[C@@H](Cc1ccccc1)C(=O)O (stereo partly drawn),2.57% (inactive)
21,Nc1ncnc(NCc2ccc(F)cc2)c1[N+](=O)[O-],-6.18% (inactive)
22,COc1cccc(S(=O)(=O)N2C[C@@H]3N[C@H](C2)C3c2ccc(-c3ccccc3C)cc2)c1 (stereo partly drawn),-19% (inactive)
23,O=C(C1CCCCC1)N1C[C@@H]2N[C@H](C1)C2c1ccc(-c2cccc(F)c2)cc1 (stereo partly drawn),12.9% (inactive)
24,O=S(=O)(c1ccc(-c2ccccc2)cc1)N1C[C@@H]2N[C@H](C1)[C@@H]2c1ccc(-c2cccnc2)cc1,-89.6% (inactive)

row,SMILES,activation (acetylation increase)
1,COc1ccccc1-c1ccc([C@@H]2[C@@H]3CN(S(=O)(=O)c4ccc(-c5ccccc5)cc4)C[C@H]2N3)cc1,-95.8% (inactive)
2,COc1cccc(-c2ccc(C3[C@@H]4CN(C(=O)C5CC5)C[C@H]3N4)cc2)c1 (stereo partly drawn),-20.8% (inactive)
3,N#Cc1ccc(-c2ccc([C@@H]3[C@@H]4CN(S(=O)(=O)c5ccc(-c6ccccc6)cc5)C[C@H]3N4)cc2)cc1,-96.9% [at 21 µM] (inactive)
4,N#Cc1cccc(-c2ccc([C@@H]3[C@@H]4CN(S(=O)(=O)c5ccc(-c6ccccc6)cc5)C[C@H]3N4)cc2)c1,-102% (inactive)
5,C[C@@H]1CN([C@H](C)CO)C(=O)c2cc(/C=C/c3ccccc3)cnc2O[C@@H]1CN(C)Cc1cccnc1,3.6% [at 21 µM] (inactive)
6,COc1cc(CNCCN2CCOCC2)ccc1OCc1ccc(Cl)cc1Cl,-59.2% (inactive)
7,C[C@@H]1CN([C@H](C)CO)C(=O)c2cc(C#Cc3ccccc3)cnc2O[C@@H]1CN(C)C(=O)c1ccccn1,-6.46% (inactive)
8,O=C(CN1C(=O)C2CC=CCC2C1=O)Nc1nccs1 (stereo not drawn),-9.37% (inactive)
9,CN(C)CCCNC(=O)CC1C[C@H](C(=O)N2CCCCC2)[C@@]2(CCc3ccccc3)c3[nH]c4ccccc4c3CCN2C1=O (stereo partly drawn),-11.9% (inactive)
10,COc1ccc(-n2c(C)c([N+](=O)[O-])c3ccc(O)c(CN(C)C)c32)cc1,-13% (inactive)
11,COc1cc(O)c(C(CC(=O)N2CCOCC2)c2ccc(N(C)C)cc2)c(OC)c1 (stereo not drawn),4.72% (inactive)
12,CNC[C@H]1Oc2ccc(NC(=O)CCN3CCOCC3)cc2C(=O)N([C@H](C)CO)C[C@H]1C,-13.7% [at 21 µM] (inactive)
13,C=CCN(c1ccc(C(=O)Nc2ccc3c(c2)OCO3)cc1)S(C)(=O)=O,28.3% (inactive)
14,N#Cc1ccc(-c2ccc(C3[C@@H]4CN(S(=O)(=O)c5ccc(F)cc5)C[C@H]3N4)cc2)cc1 (stereo partly drawn),-93.4% (inactive)
15,Cc1cccc(S(=O)(=O)N2C[C@@H]3N[C@H](C2)C3c2ccc(-c3ccccc3C)cc2)c1 (stereo partly drawn),-95.3% (inactive)
16,CCCSc1nnc(Sc2nnnn2-c2ccccc2)s1,-36.7% (inactive)
17,COc1ccc(CCN2C(=O)c3[nH]nc(-c4ccccc4O)c3C2c2ccccc2)cc1OC (stereo not drawn),9.8% (inactive)
18,COc1ccc(CCN2C(=O)CC(C(C)c3ccccc3)C2=O)cc1OC (stereo not drawn),8.2% (inactive)
19,CCCCN(C)Cc1c(C)[nH]c2ccccc2c1=O,10.8% (inactive)
20,CC1(Cc2ccc(Cl)cc2)C(=O)Nc2ccc(-c3cccnc3)cc21 (stereo not drawn),-18.9% (inactive)
21,COc1ccccc1-c1ccc([C@@H]2[C@@H](CO)N(C(C)=O)C23CN(C(C)=O)C3)cc1,-6.94% (inactive)
